Measurements from PubChem BioAssay AID504834 (National Center for Advancing Translational Sciences (NCATS), 2011).
In all, about 320,000 compounds went through this assay and about 22,000 (6.9%) were called active. Roughly 27% stayed inconclusive and do not appear here. The call rests on the fitted dose curve; in most records, active means well fitted inhibition curve with a large enough effect; inconclusive means small, poorly fitted or top-dose-only effect, or another doubt; inactive means no such curve, though single readings can be large or run the other way. Many of the other results were omitted from the sample, so actives are more common in it than they were.

Assay: Primary qHTS for delayed death inhibitors of the malarial parasite plastid, 96 hour incubation
Settings: P. falciparum luciferase reporter growth; series mostly up to 28.7 µM; activity change, negative = inhibition: at the top concentration
Summary of the method: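 Compounds incubated with erythrocytes infected by luciferase-expressing P. falciparum (2% hematocrit, 0.05% parasitemia final) for 96 hours, 37 C in 5% CO2. Growth inhibition scored as decreased luciferase luminescence.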
On the % scale 0 is the no-effect control and ±100 the full control effect; potency means the concentration at half of the fitted maximal effect.

| SMILES | Potency | activity change, negative = inhibition |
| --- | --- | --- |
| CC1=NNC(=O)C1CC(=O)N/N=C/c1ccncc1 (stereo not drawn) | – | 31.8% (inactive) |
| Cc1nc2sc(C(=O)c3ccccc3)c(N)c2c2c1CCCC2 | – | -45.8% (inactive) |
| C/C(CC(=O)NCc1ccc(Cl)cc1)=N\NC(=O)COc1ccc(C)cc1Br | – | -1.16% (inactive) |
| COc1ccccc1NC(=O)CCC(=O)N1CC(C)Oc2ccc(C)cc21 (stereo not drawn) | – | 7.94% (inactive) |
| COc1ccc(-c2nnc(SCC(=O)Nc3cccnc3Cl)n2C)cc1 | – | -2.25% (inactive) |
| CC12C(=O)N(c3ccccc3)C(=O)C1C(c1ccccc1)N1CCCN12 (stereo not drawn) | – | 20.4% (inactive) |
| COc1ccc(C(=O)CCC(=O)Nc2ccc(Cl)cc2)cc1 | – | 37.7% (inactive) |
| c1ccc(NCc2cccc3ccccc23)nc1 | – | -21% (inactive) |
| COC(=O)c1ccc(S(=O)(=O)N2CCc3ccccc3C2)cc1 | – | 4.42% (inactive) |
| NC(N)=Nc1nc(-c2ccccc2)c2cc(Cl)ccc2n1 | – | 51.4% (inactive) |
| O=C(NC1CC1)C(Cc1ccccc1)NS(=O)(=O)c1ccccc1F (stereo not drawn) | – | 11.3% (inactive) |
| Cc1cccc(NC(=O)COc2ccccc2C)n1 | 2.33 µM (active) | – |
| Cc1cc(OCC(=O)N(C)c2c(N)n(Cc3ccccc3)c(=O)[nH]c2=O)c(C(C)C)cc1Cl | – | 0.877% (inactive) |
| COc1cc(C(=O)N/C(=C\c2cn(C)c3ccccc23)C(=O)N2CCOCC2)cc(OC)c1OC | – | 30.2% (inactive) |
| CSc1c(SCc2ccccc2)cnn(Cc2ccccc2)c1=O | 9.28 µM (active) | – |
| CCOc1ccc(NC(=O)CSc2nncn2C)cc1 | – | 30.9% (inactive) |
| Cc1cccc(C)c1NC(=O)CSc1ccc([N+](=O)[O-])cn1 | – | -13.6% (inactive) |

| SMILES | Potency | activity change, negative = inhibition |
| --- | --- | --- |
| COc1cccc(C(=O)NNC(=O)c2cccc(F)c2)c1 | 0.37 µM (active) | – |
| CC(C)Cc1nnc(NC(=O)CCc2ccccc2)s1 | – | -25% (inactive) |
| O=C(Nc1ccccc1N1CCOCC1)c1csc2c1CCCC2 | 10.4 µM (active) | – |
| c1ccc(-c2cc(-c3ccccc3)[nH]n2)cc1 | – | -17.7% (inactive) |
| CCCOc1ccc(-c2c(C(=O)N/N=C/c3ccco3)nnn2-c2nonc2N)cc1 | – | 23.2% (inactive) |
| CCCn1c(C2CCCN2c2nc(-c3ccc(C)cc3)cs2)nc2cc(Cl)c(N3CCCCC3)cc21 (stereo not drawn) | 3.29 µM (active) | – |
| C[n+]1ccc(C(=O)NCc2ccccc2)cc1 | – | -9.48% (inactive) |
| CC1CCN(C(=O)/C(=C\c2ccccc2F)NC(=O)c2ccccc2)CC1 | – | 27.9% (inactive) |
| Oc1ccc(/C=N/Nc2nc(-c3ccccc3F)nc3ccccc23)c(O)c1 | 11.7 µM (active) | – |
| CCOc1ccc(N(C)S(=O)(=O)c2cnc[nH]2)cc1 | – | 0.69% (inactive) |
| CN(CC(=O)NNC(=O)CNC(=O)c1ccccc1Cl)S(=O)(=O)c1ccc(Cl)cc1 | – | 16.9% (inactive) |
| CC(C)C[C@H](NC(=O)N1CCn2c1nc1ccccc12)C(=O)NC1CC1 | – | 12.5% (inactive) |
| C=CCn1c(SCc2c(C)noc2C)nc2sc3c(c2c1=O)CCC(C)C3 (stereo not drawn) | – | -1.1% [at 5.75 µM] (inactive) |
| Cc1ccc(C(NC(=O)N2CCCC2)C(Cl)(Cl)Cl)cc1F (stereo not drawn) | 8.28 µM (active) | – |
| Cc1ccc(CN(Cc2cccnc2)C(=S)Nc2cccc(Cl)c2C)cc1 | – | -17.2% (inactive) |
| COc1ccc(NC(=O)CC2C(=O)NC3CCCCC3N2C(=O)c2ccc(F)cc2)cc1 (stereo not drawn) | – | -0.568% (inactive) |
